{
  "source": "PubChem BioAssay (NCI)",
  "note": "This is part of a sample that, as a whole, favours compounds with a hit. Of some 83,000 tested, about 20% had one in any assay.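 Values shown are percent growth following 48 h exposure of cells in 96-well plates to a single concentration of compound; below 10 was considered active.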 Values without a mark were called inactive. Activity calls are given as the source filed them.",
  "data": [
    {"tested_on": "HCC-2998 colon", "assay": "NCI-60 one-dose screen, 48 h (100 = growth as untreated, 0 = no growth, -100 = all killed)", "details": "10 µM unless noted", "values": [
      {"molecule": "COC(=O)c1c2c(c(C)[n+]([O-])c1C)C(=O)C(NCc1ccc(Cl)cc1)=CC2=O", "growth": "59.6%"},
      {"molecule": "C=C1C(=O)O[C@H]2[C@H]1CC/C(COC(=O)CCSCCC(=O)OC/C1=C/CC[C@@]3(C)O[C@H]3[C@H]3OC(=O)C(=C)[C@@H]3CC1)=C\\CC[C@@]1(C)O[C@@H]21", "growth": "-1.54% (active)"},
      {"molecule": "Cc1c(-n2nnc(-c3nc4ccccc4s3)c2N)c(=O)n(-c2ccccc2)n1C", "growth": "95.4%"},
      {"molecule": "O=C(c1cc2ccccc2o1)c1nn(-c2ccccc2)/c(=N/N=Cc2cn(-c3ccccc3)nc2-c2cc3ccccc3oc2=O)s1", "growth": "104%"},
      {"molecule": "C=CCn1c(SCC(=O)NCc2cc(C)c(O)c(C)c2)nc2ccc(Cl)cc2c1=O", "growth": "110%"},
      {"molecule": "CNC(=O)c1c(NC(=O)c2ccc(C(F)(F)F)cc2)sc2c1CCC(=O)C2", "growth": "-39.3% (active)"},
      {"molecule": "O=C(Nc1ccc(-c2nc(N3CCOCC3)c3cccn3n2)cc1)Nc1cccnc1", "growth": "12.9%"},
      {"molecule": "COc1ccc(/C(C)=C(/c2ccc(OCCCN(C)C)cc2)c2ccc(OC(=O)Cc3ccccc3)cc2)cc1", "growth": "86.7%"},
      {"molecule": "O=C(NCc1ccccc1)Nc1ccccc1CNc1nc(Nc2ccc(OCCN3CCCC3)cc2)ncc1Cl", "growth": "96.9%"},
      {"molecule": "CN1C(=O)/C(=C/c2ccc(C(=O)Nc3ncc(Cc4ccc(Cl)cc4)s3)cc2)SC1=S", "growth": "59.3%"},
      {"molecule": "CCN1C(=O)N(CC)C2C1NN=c1s/c(=C\\c3cccc([N+](=O)[O-])c3)c(=O)n12", "note": "(configuration not stated)", "growth": "15.9%"},
      {"molecule": "CCN(CC)CCOc1ccc(C(=C(C)c2ccc(Cl)cc2)c2ccc(OCCN(CC)CC)cc2)cc1", "growth": "-91.2% (active)"}
    ]}
  ]
}
